Laboratory results from ChEMBL document CHEMBL1961873, “Compounds: GSK PKIS; Assays: Nanosyn kinase panel” (2012).

Tests used:
[1] = test system: Epidermal growth factor receptor (Homo sapiens), P00533 [T790M]; settings: at 1 µM
[2] = test system: Epidermal growth factor receptor (Homo sapiens), P00533 [L858R,T790M]; settings: at 0.1 µM
[3] = test system: Epidermal growth factor receptor (Homo sapiens), P00533 [L858R,T790M]; settings: at 1 µM
[4] = target: Ephrin type-A receptor 2 (Homo sapiens) (UniProt P29317); settings: at 0.1 µM
[5] = target: Ephrin type-A receptor 2 (Homo sapiens) (UniProt P29317); settings: at 1 µM
[6] = target: T1, Ephrin type-A receptor 3 (Homo sapiens) (UniProt P29320); settings: at 0.1 µM
T1 sequence (whole entry): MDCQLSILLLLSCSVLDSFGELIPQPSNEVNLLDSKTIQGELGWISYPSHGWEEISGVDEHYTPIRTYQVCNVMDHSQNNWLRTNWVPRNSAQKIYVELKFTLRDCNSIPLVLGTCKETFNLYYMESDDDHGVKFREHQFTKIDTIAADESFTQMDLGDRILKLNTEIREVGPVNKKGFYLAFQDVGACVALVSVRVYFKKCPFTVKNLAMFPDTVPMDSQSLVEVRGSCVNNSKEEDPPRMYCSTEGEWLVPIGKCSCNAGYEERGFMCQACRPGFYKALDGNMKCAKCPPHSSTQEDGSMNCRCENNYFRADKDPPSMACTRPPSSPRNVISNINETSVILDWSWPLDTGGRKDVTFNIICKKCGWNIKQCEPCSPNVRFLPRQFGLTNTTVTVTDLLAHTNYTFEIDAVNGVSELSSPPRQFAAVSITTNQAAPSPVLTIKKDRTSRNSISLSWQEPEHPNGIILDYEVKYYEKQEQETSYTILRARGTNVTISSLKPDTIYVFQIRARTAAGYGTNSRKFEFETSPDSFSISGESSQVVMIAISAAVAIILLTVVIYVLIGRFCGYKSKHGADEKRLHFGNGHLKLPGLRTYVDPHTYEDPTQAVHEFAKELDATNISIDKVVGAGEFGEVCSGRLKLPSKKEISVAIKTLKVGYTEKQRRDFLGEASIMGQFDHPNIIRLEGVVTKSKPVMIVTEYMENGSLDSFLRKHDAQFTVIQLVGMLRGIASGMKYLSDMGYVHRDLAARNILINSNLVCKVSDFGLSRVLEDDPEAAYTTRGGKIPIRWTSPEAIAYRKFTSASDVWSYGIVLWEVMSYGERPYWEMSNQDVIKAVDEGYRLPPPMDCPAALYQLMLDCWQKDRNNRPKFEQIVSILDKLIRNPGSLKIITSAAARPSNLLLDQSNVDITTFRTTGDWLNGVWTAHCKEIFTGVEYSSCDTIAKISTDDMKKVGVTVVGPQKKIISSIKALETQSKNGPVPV

[7] = target: T1, Ephrin type-A receptor 3 (Homo sapiens); settings: at 1 µM
[8] = target: Ephrin type-A receptor 4 (Homo sapiens) (UniProt P54764); settings: at 0.1 µM
[9] = target: Ephrin type-A receptor 4 (Homo sapiens) (UniProt P54764); settings: at 1 µM
[10] = target: T2, Ephrin type-B receptor 2 (Homo sapiens) (UniProt P29323); settings: at 0.1 µM
T2 sequence (whole entry): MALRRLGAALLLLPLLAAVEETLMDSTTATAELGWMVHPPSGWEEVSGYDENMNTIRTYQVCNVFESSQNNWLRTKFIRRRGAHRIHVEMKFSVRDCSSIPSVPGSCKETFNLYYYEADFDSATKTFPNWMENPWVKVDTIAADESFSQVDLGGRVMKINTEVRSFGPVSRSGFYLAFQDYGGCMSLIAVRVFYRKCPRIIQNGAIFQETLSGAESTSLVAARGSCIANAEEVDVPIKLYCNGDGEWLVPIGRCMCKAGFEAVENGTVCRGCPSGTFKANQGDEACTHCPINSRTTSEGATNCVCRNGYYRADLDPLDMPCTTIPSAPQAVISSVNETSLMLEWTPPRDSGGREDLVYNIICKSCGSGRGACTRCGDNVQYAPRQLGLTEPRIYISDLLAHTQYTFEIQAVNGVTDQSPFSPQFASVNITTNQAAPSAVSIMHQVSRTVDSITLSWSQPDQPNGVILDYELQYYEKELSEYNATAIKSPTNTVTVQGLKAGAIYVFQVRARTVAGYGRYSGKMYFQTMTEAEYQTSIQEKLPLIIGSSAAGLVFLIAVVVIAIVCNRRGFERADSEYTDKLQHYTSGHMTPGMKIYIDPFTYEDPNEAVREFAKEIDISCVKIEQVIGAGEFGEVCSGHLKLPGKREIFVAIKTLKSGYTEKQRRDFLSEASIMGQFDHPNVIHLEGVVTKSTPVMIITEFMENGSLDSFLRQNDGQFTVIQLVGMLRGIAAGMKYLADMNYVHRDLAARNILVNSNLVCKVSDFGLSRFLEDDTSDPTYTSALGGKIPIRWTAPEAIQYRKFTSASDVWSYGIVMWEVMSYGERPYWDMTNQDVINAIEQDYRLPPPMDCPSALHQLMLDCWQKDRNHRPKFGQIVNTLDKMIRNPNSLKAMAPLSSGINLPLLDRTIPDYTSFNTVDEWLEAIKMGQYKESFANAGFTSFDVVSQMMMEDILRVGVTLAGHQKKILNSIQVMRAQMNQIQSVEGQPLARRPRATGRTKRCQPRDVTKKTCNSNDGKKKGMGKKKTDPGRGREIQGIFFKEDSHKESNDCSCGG

[11] = target: T2, Ephrin type-B receptor 2 (Homo sapiens); settings: at 1 µM
[12] = target: T3, Ephrin type-B receptor 3 (Homo sapiens) (UniProt P54753); settings: at 0.1 µM
T3 sequence (whole entry): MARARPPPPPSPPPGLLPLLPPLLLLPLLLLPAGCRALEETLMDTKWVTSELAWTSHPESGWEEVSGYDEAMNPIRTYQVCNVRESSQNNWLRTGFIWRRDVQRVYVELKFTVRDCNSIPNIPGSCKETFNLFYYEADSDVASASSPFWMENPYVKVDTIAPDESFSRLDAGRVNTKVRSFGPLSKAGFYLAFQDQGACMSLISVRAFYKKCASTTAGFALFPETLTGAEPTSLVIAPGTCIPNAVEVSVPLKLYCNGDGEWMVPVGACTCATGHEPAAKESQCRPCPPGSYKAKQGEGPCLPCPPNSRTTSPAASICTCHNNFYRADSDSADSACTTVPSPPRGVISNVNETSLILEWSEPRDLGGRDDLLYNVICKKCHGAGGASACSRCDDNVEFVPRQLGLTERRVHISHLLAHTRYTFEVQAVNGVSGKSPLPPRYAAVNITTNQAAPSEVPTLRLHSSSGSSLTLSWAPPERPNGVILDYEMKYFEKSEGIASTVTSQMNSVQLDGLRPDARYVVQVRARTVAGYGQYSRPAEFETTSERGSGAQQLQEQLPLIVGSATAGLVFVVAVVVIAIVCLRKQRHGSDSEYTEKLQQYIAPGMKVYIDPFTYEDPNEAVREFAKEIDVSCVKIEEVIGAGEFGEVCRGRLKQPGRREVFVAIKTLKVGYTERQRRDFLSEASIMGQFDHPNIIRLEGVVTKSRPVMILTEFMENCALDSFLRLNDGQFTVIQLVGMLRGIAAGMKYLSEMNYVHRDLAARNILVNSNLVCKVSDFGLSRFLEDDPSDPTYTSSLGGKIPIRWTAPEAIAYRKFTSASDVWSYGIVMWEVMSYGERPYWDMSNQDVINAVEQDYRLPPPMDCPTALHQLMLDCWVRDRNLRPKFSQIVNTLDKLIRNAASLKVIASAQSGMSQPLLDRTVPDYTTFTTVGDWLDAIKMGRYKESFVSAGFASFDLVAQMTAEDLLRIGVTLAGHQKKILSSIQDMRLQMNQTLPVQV

[13] = target: T3, Ephrin type-B receptor 3 (Homo sapiens); settings: at 1 µM
[14] = target: T4, Ephrin type-B receptor 4 (Homo sapiens) (UniProt P54760); settings: at 0.1 µM
T4 sequence (whole entry): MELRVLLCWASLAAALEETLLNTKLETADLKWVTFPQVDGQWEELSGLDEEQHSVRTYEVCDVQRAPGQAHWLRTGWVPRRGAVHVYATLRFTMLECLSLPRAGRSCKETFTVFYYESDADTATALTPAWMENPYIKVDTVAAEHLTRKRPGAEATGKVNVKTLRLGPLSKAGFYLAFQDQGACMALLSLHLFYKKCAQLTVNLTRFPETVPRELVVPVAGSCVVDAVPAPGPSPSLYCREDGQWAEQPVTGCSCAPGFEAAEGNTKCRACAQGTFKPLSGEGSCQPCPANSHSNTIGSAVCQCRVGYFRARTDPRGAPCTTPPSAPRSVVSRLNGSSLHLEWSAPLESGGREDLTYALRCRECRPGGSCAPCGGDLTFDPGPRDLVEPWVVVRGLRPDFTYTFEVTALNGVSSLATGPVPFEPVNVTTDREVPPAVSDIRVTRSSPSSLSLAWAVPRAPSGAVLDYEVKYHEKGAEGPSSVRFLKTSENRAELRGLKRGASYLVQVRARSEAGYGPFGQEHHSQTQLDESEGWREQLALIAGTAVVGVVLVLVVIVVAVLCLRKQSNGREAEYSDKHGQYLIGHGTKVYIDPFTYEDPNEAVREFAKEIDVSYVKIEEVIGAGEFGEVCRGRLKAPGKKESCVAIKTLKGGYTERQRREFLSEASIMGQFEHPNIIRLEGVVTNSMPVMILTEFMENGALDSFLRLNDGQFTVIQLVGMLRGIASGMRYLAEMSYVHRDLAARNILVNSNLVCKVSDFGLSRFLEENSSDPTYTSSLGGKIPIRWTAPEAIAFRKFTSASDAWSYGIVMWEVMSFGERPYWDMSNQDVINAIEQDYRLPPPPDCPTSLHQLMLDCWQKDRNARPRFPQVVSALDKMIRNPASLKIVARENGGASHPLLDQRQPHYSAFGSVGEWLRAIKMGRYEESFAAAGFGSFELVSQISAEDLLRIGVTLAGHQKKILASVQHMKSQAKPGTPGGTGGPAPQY

[15] = target: T4, Ephrin type-B receptor 4 (Homo sapiens); settings: at 1 µM
[16] = target: Receptor tyrosine-protein kinase erbB-2 (Homo sapiens) (UniProt P04626); settings: at 0.1 µM
[17] = target: Receptor tyrosine-protein kinase erbB-2 (Homo sapiens) (UniProt P04626); settings: at 1 µM
[18] = target: Receptor tyrosine-protein kinase erbB-4 (Homo sapiens) (UniProt Q15303); settings: at 0.1 µM
[19] = target: Receptor tyrosine-protein kinase erbB-4 (Homo sapiens) (UniProt Q15303); settings: at 1 µM
[20] = target: Tyrosine-protein kinase Fer (Homo sapiens) (UniProt P16591); settings: at 0.1 µM;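 note: reported figures are averaged percent inhibition of FER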

Chain of Receptor tyrosine-protein kinase erbB-2 (Homo sapiens) (P04626 whole entry): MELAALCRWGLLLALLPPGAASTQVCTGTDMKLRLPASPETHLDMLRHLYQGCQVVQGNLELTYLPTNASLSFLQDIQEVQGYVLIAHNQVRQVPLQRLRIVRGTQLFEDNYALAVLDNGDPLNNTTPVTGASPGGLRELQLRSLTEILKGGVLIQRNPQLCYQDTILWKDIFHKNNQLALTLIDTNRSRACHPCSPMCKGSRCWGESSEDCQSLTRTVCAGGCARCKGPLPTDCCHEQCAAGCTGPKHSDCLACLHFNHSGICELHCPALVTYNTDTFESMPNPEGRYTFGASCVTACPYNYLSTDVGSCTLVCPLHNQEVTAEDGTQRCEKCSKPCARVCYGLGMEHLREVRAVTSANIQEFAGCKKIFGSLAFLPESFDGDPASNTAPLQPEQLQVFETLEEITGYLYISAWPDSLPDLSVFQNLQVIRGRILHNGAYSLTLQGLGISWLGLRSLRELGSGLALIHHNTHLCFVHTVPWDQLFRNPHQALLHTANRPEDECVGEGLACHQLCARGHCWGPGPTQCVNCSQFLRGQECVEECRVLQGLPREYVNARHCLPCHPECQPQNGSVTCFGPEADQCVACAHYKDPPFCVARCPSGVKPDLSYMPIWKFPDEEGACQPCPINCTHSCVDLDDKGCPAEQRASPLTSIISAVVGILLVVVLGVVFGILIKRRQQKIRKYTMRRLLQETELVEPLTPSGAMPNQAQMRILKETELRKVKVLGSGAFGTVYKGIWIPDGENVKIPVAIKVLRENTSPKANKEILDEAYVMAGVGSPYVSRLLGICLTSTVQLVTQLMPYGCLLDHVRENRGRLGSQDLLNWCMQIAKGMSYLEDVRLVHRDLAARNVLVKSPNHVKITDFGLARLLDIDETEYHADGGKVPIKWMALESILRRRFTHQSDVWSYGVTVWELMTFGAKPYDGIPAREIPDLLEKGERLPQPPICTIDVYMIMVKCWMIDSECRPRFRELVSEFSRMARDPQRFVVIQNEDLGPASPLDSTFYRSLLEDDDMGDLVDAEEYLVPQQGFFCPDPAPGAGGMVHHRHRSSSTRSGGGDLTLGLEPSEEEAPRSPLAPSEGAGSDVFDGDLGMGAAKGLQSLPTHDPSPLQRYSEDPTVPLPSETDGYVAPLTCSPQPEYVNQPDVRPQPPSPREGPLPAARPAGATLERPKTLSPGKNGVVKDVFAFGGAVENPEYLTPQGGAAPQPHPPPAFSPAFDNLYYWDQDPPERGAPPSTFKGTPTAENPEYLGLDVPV
Chain of Receptor tyrosine-protein kinase erbB-4 (Homo sapiens) (Q15303 whole entry): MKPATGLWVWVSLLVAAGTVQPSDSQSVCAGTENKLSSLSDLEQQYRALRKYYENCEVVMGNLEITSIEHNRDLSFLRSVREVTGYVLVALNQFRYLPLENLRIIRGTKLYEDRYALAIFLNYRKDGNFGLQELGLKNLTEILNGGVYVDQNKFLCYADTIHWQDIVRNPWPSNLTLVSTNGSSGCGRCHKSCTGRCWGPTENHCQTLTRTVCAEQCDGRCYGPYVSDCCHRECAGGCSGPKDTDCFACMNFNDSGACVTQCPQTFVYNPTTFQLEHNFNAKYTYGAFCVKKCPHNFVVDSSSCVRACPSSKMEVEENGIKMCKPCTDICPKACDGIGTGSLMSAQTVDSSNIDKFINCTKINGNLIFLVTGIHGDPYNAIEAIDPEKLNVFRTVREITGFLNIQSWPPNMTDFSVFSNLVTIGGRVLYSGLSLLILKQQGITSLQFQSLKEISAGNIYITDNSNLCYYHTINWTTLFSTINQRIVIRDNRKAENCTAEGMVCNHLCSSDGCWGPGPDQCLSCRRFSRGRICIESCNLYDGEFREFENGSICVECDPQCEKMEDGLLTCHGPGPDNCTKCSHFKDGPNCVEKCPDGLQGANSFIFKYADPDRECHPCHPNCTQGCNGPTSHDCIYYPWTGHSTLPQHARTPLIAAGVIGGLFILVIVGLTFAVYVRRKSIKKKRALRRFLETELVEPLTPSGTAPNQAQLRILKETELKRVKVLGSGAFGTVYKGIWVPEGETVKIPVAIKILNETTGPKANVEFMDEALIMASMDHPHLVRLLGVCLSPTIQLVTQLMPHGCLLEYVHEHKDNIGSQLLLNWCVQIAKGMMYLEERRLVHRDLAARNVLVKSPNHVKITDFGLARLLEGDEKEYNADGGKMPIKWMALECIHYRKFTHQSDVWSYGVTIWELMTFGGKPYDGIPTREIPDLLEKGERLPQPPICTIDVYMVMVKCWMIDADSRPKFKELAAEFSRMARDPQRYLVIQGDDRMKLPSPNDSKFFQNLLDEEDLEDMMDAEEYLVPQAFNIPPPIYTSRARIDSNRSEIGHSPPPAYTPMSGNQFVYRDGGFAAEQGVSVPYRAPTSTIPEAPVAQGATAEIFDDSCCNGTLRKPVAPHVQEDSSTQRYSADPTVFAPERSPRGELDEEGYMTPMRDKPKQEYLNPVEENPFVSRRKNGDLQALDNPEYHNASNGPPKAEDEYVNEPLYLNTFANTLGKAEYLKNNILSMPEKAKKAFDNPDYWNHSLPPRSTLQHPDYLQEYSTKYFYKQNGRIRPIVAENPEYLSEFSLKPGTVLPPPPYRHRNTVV
Chain of Epidermal growth factor receptor (Homo sapiens), P00533 [L858R,T790M] (P00533 whole entry T790M/L858R, looked up): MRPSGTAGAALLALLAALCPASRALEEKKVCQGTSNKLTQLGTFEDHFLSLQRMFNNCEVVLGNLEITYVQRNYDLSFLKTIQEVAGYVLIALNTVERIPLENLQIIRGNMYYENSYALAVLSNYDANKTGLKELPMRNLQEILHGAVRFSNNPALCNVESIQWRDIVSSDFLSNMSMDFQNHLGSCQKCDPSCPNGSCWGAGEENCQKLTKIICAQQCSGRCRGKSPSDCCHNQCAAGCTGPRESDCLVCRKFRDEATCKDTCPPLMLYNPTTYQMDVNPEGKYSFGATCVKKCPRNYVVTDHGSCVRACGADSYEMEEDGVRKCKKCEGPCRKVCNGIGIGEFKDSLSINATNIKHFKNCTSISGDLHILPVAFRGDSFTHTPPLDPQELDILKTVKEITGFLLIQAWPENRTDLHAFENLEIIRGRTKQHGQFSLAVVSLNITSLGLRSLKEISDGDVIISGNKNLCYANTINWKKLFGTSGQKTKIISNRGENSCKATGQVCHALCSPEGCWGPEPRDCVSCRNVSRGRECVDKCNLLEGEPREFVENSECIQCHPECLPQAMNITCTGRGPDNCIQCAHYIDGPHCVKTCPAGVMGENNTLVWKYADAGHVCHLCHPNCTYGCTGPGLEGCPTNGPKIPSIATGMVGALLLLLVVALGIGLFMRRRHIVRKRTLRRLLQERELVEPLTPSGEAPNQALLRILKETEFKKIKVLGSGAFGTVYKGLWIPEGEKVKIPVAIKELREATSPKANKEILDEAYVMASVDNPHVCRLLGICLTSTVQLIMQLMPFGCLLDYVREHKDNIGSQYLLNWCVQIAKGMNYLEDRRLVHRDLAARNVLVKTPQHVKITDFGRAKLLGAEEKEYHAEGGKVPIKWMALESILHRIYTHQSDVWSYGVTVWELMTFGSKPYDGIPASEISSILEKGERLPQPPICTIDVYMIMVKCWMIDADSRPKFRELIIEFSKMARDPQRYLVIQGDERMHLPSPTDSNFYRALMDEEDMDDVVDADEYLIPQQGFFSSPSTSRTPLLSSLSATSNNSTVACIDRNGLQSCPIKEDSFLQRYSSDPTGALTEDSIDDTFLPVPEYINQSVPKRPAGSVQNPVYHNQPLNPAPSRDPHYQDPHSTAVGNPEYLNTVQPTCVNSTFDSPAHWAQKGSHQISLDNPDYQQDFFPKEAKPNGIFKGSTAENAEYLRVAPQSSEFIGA
Chain of Epidermal growth factor receptor (Homo sapiens), P00533 [T790M] (P00533 whole entry T790M): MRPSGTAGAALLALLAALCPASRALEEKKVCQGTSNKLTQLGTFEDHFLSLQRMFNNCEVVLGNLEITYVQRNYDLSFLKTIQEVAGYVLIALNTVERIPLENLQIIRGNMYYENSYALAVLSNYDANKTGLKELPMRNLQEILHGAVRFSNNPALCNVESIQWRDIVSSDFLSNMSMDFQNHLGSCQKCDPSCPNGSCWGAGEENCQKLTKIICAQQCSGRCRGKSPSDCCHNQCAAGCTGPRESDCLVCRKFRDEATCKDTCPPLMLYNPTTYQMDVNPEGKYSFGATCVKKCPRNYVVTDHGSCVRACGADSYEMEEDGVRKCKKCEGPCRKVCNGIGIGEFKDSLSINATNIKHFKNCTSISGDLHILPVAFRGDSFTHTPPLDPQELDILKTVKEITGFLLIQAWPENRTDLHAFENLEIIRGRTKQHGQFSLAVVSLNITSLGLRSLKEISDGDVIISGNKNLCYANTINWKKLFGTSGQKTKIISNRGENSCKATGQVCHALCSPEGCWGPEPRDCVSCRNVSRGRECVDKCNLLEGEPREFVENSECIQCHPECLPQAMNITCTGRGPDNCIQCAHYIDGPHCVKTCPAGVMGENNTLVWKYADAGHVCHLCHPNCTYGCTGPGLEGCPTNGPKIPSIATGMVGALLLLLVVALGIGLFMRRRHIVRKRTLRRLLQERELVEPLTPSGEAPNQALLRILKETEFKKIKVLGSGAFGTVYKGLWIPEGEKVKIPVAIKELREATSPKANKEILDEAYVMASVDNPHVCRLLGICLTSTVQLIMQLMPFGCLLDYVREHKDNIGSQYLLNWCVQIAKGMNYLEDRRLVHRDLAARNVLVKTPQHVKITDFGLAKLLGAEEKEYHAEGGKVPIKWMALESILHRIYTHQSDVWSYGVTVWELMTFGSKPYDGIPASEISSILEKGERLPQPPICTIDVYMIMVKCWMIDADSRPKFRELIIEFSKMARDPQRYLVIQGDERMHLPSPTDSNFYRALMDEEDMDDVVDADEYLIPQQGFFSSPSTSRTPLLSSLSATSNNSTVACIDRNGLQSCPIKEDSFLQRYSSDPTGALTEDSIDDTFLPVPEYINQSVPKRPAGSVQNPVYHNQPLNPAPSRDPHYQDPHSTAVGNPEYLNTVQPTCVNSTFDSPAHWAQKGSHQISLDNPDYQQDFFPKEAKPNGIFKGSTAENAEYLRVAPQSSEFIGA

Structure (SMILES) | inhibition [1] [%] | inhibition [2] [%] | inhibition [3] [%] | inhibition [4] [%] | inhibition [5] [%] | inhibition [6] [%] | inhibition [7] [%] | inhibition [8] [%] | inhibition [9] [%] | inhibition [10] [%] | inhibition [11] [%] | inhibition [12] [%] | inhibition [13] [%] | inhibition [14] [%] | inhibition [15] [%] | inhibition [16] [%] | inhibition [17] [%] | inhibition [18] [%] | inhibition [19] [%] | inhibition [20] [%]
Fc1ccc(-c2ncn(CCCN3CCOCC3)c2-c2ccncc2)cc1 | -1.55 | -3.9 | 1.72 | 0.95 | 1.3 | 1.04 | 0.84 | 1.1 | -5.4 | -4.85 | -5.28 | 2.51 | -2.79 | 0.93 | -0.14 | -0.2 | -6.58 | 4.44 | 4.14 | 0.26
CNC(=O)c1cncc(/C=C/c2c(C)cccc2C)c1 | 0.11 | 0.33 | 1.36 | 8.07 | 44.4 | 2.95 | 16.1 | 25.5 | 80.9 | 23.2 | 65.9 | -1 | 2.29 | 7.98 | 45.7 | -0.21 | 1.84 | -1.45 | 2.45 | 1.13
O=C(Nc1n[nH]c2cc(-c3cc(F)ccc3F)ccc12)C1CC1 | 1.25 | 3.1 | 2.41 | -2.28 | -0.08 | 1.66 | 4.19 | 5.23 | 3.94 | 6.32 | 8.75 | 8.17 | 2.98 | 2.32 | 4.67 | 3.32 | 1.51 | 8.07 | 8.44 | 2.98
NS(=O)(=O)c1ccc(N/N=C2\C(=O)Nc3ccc(-c4cnco4)cc32)cc1 | 1.56 | -2.11 | 5.42 | -5.84 | -4.92 | -2.34 | 0.23 | 5.13 | 10.8 | 6.73 | 7.61 | -2.23 | -3.53 | -2.49 | -0.26 | 4.9 | 13.6 | 5.79 | 14.2 | 1.03
Clc1ccc(CNc2nccc(-c3cnn4ncccc34)n2)cc1 | -0.46 | 0.01 | 3.09 | 1.88 | 1.02 | 2.21 | 3.84 | 5.02 | 13 | 7.93 | 9.79 | 2.09 | 2 | 0.83 | 0.64 | -2.69 | 2.99 | 3.33 | 1.08 | 3.91
O=C(Nc1ccc(Oc2ccc3[nH]c(NC(=O)c4ccccc4)nc3c2)cc1)Nc1cc(C(F)(F)F)ccc1F | 5.49 | 1.07 | 2.34 | 2.75 | 26 | 4.22 | 8.94 | 13.4 | 64.2 | 13.7 | 61.8 | 5.05 | 8.33 | 3.63 | 27.5 | 2.77 | 4.41 | 6.9 | 9.12 | 1.59
COc1cccc(-n2cnc3c(N/N=C/c4ccncc4)ncnc32)c1 | 5.78 | -1.35 | 6.65 | -0.82 | 0.55 | -3.39 | -0.79 | 3.18 | 25.6 | 2.42 | 16.2 | -8.69 | -4.51 | -2.1 | 0.65 | 0.94 | 7.49 | -3.73 | 2.45 | 4.18
